AmpC inh detg: AmpC beta-lactamase inhibition with detergent present. AmpC hydrolysis of nitrocefin, absorbance 480 nm, 0.01% Triton. Potency, µM (doses to about 114 µM), for the others: at the top dose activity change, negative = inhibition, usual class: inhibitors. 0.041% of 370,000 active;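 note: potency is the fitted concentration of half-maximal effect; 0% = no-compound wells and -100% = no-enzyme wells; nearly all actives have a fitted effect of over 25% in size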
Target sequence (P00811 whole entry, looked up): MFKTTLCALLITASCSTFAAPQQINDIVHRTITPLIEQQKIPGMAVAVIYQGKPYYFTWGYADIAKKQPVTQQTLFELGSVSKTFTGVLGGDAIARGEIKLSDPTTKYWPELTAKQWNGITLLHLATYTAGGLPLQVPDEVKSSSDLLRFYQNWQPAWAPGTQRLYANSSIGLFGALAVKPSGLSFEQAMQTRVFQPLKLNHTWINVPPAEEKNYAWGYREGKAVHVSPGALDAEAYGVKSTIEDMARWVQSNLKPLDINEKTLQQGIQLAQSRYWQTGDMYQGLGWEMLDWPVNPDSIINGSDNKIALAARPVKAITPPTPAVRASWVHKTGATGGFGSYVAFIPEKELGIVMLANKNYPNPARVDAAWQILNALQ
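AmpC (5.3 nM in the dispensed reagent) in 20 mM phosphate pH 7.0 with 0.01% (detergent screen) or 0.0001% Triton X-100 was preincubated with compounds for 15 min at room temperature. Nitrocefin was then added from an 800 uM solution, and hydrolysis was followed at 480 nm.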
NS1 inh: inhibitors of influenza NS1 protein function; Potency, µM (series often up to 46.1 µM), without a hit: top-dose activity, positive = more growth; 0.4% of 270,000 active; calls by dose curve; note: potency is the fitted concentration of half-maximal effect; actives are rising curves; nearly all actives have a fitted effect of over 50% in size
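Recovery from NS1-induced slow growth read by OD600 in budding yeast switched to galactose assay medium (pH 6.0, -URA) at 1:100 dilution. Compound 23 nl per well; the matching strain lacking NS1 serves as control.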
Shiga toxin inh: inhibitors of Shiga toxin in Vero cells; Vero cells, Shiga toxin protein synthesis inhibition reporter; inhibition, % at 38.7 µM; 9.2% of 290,000 active; AID 2315; in the data active = inhibition mostly above about 28%, no sharp cut-off; inactive = mostly below about 43%; note: 0% is about no effect
CHX counter: counter-screen hit for Shiga toxin inhibitors, cycloheximide; cell reporter, cycloheximide protein synthesis inhibition counterscreen; max response, %; 12% of 300,000 active; in the data active = max response mostly above about 13%, no sharp cut-off; inactive = mostly below about 14%; note: read at 38.3 µM for the half of the compounds with a filed dose; 0% is about no effect
AmpC inh no detg: blocks E. coli AmpC beta-lactamase in detergent-free assay | AID 485341 | P00811 | AmpC nitrocefin hydrolysis, absorbance 480 nm, 0.0001% Triton | Potency, µM (series often up to 57.1 µM), inactives show at the highest dose activity change, negative = inhibition, usual class: inhibitors | 0.52% of 330,000 active;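 note: potency is the fitted concentration of half-maximal effect; plate controls were no compound for no effect and no enzyme for full effect; nearly all actives have a fitted effect of over 20% in size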
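AmpC (5.3 nM in the dispensed reagent) in 20 mM phosphate pH 7.0 with 0.01% (detergent screen) or 0.0001% Triton X-100 was preincubated with compounds for 15 min at room temperature. Nitrocefin was then added from an 800 uM solution, and hydrolysis was followed at 480 nm.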
Starred values were filed as active, the others as inactive; ? = inconclusive; · = no result shown; + = active, no number. The sample as a whole holds a higher share of hits than the screen did. Unless noted, calls come from the whole dose curve; as a rule, active = well fitted curve in the direction sought with a large enough effect; inconclusive = small, poorly fitted or top-dose-only effect, or another doubt; inactive = no such curve, though single readings can be large; an effect the other way counts as inactive or inconclusive.

SMILES	AmpC inh detg	NS1 inh	Shiga toxin inh	CHX counter	AmpC inh no detg
COCCNC(=S)Nc1ccc(N2CCOCC2)c(S(=O)(=O)Nc2ccccc2OC)c1	-1%	·	·	·	10µM*
Cc1ccc(NC(=O)CN(C)C(=O)CSc2nc3ccccc3o2)cc1	-2%	-16%	3	6	1%
NC(=O)N/N=C/c1ccc(OCc2cccc(Cl)c2)cc1	1%	-47%	41	-1	-23%
CCOC(=O)c1cccc(C2=CC(=O)CC(C)(C)C2)c1	-1%	·	·	·	13%
COC1=C2C[C@@H](C)C[C@H](OC)[C@H](O)[C@@H](C)/C=C(\C)[C@H](OC(N)=O)[C@@H](OC)/C=C\C=C(/C)C(=O)NC(=CC1=O)C2=O	·	·	-1	8	·
Cc1sc(NC(=O)COc2ccccc2)c(C#N)c1-c1ccccc1	-13%	7%	-5	23*	-30%
N=C1C(c2nc3ccccc3s2)=C(O)CN1NC(=O)c1ccco1	-2%	-1%	-10	-2	0%
CCOCCCNC(=O)C1CCN(c2nc3ccc(C)cc3[nH]2)CC1	14%	·	·	·	·
Cc1c(Cl)cccc1NC(=O)c1cc2sccc2n1Cc1ccc(F)cc1	2%	·	·	·	·
CC(C)C(=O)Nc1ccc2nc(SCC(=O)N3CCc4ccccc43)sc2c1	-5%	·	·	·	·
NS(=O)(=O)c1cccc(NC(=S)NC(=O)C23CC4CC(CC(C4)C2)C3)c1	-2%	28%	66*	23*	-21%
CCOc1ccccc1C(=O)N1CCC(c2nc3ccccc3o2)CC1	-2%	·	·	·	·
COC(=O)c1c(SCC(=O)Nc2cccc(C(F)(F)F)c2)[nH]c2ccccc2c1=O	2%	·	·	·	·
c1cc2c(cc1C1CCCN1)OCCCO2 (stereo unspecified)	-2%	0%	10	-1	0.22µM*
O=C(NC(=S)NNC(=O)c1ccco1)c1ccc(F)cc1	-4%	-88%	+	24*	-16%
CC(c1ccccc1)C(Cc1nc2ccccc2[nH]1)c1nc2ccccc2[nH]1 (stereo unspecified)	-8%	·	-3	-2	-27%
COc1cc(/C=N/NC(=O)c2cccc3ccccc23)cc(OC)c1O	?	-9%	17	1	-18%
O=C(/C(=C/O)N=Nc1ccccc1Cl)c1ccccc1	-14%	·	98	31*	-32%
O=C(O)c1cc(N/N=C/c2ccc(-c3ccccc3)cc2)ccc1Cl	-7%	3%	132*	100*	-40%
CCOC(=O)c1ccc(NC(=O)C2=C(C)Nc3nc(SCc4ccc(Cl)cc4)nn3C2c2ccc(C)cc2)cc1 (stereo unspecified)	8%	·	·	·	·
COc1ccc(C(=O)/C=C/c2ccc(N(C)C)cc2)c(OC)c1	1%	8%	30	26*	-13%
O=C1c2ccccc2C(=O)C1c1ccc(Cl)cc1	2%	-36%	47	27*	-22%
COCC(=O)Nc1nnc(Cc2ccc(OC)c(OC)c2)s1	?	-7%	33	6	-12%
CC1CCCN(c2ccc(C(=O)NCc3ccccc3)cn2)C1 (stereo unspecified)	0%	·	104*	31*	-30%
COc1cc(O)sc1C=Nc1ccc(Cl)cc1	?	·	42*	31*	-29%
SMILES	AmpC inh detg	NS1 inh	Shiga toxin inh	CHX counter	AmpC inh no detg
CC(=O)NC(=S)Nc1ccc(NC(=O)c2cccs2)cc1	-15%	-5%	32*	28*	-8%
CSc1oc(-c2ccc(F)cc2)nc1S(=O)(=O)c1ccccc1	1%	-1%	-24	19*	-16%
COc1ccc2nc(Nc3nc(C)c(C(C)=O)s3)sc2c1	?	-18%	108*	55*	95%
CCCCn1c(=NC(=O)C(C)(C)Oc2ccc(Cl)cc2)c(C(=O)OCC)cc2c(=O)n3ccccc3nc21	6%	·	·	·	·
COc1c(C)cc(C(=O)C2CCCN(C(=O)c3cc4nc(C)cc(C)n4n3)C2)cc1C (stereo unspecified)	0%	6%	25*	7	-11%
CCCCNC(=S)NNC(=O)c1cc(-c2ccncc2)nc2ccccc12	5%	-38%	24	19*	-43%
CC1(C)CC(=O)c2sc(NS(=O)(=O)c3ccccc3)nc2C1	2%	0%	-6	-4	-15%
Cc1ccc2nc(N=C(N)N)nc(C)c2c1	-2%	-5%	-18	-1	10µM*
Cn1c(SCC(=O)NC2CCCC2)nnc1-c1ccncc1	-5%	-2%	-17	-6	-11%
O=C(CSC(=S)N1CCN(c2ccccc2)CC1)Nc1nc(-c2ccccc2)c(-c2ccccc2)o1	-16%	16%	-10	-2	-19%
Nc1ccc2nc(C3CCCCC3)[nH]c2c1	3%	-1%	95	13*	-30%
CCSc1nnc2ccc(-c3ccc(C)cc3)nn12	8%	-7%	34	26*	108%
O=C(NCCC1=CCCCC1)c1ccc(Cl)cc1	13%	-31%	46	33*	-18%
CNc1nc(-c2ccc(S(=O)(=O)N3CCCCC3)cc2)cs1	-17%	·	·	·	-16%
O=C(CSc1nc2ccccc2c(=O)[nH]1)c1cccs1	-14%	-30%	10	10	-35%
COc1ccc(C2/C(=C(/O)c3ccccc3)C(=O)C(=O)N2C)cc1OC (stereo unspecified)	8%	25%	27*	14*	-17%
COc1ccc(C(=O)Nc2cc(-c3nn4c(C)nnc4s3)ccc2C)cc1	0%	2%	20	-1	14%
Cc1ccc(S(=O)(=O)c2nnn3c2nc(NCc2ccccc2Cl)c2sccc23)cc1	21%	·	·	·	·
COc1ccc(CNC(=O)C2CCN(S(=O)(=O)c3ccc(F)cc3)CC2)cc1	6%	·	·	·	·
COCCN(CCOC)c1nc(-c2ccc(C)cc2)nc2ccccc12	-13%	-67%	73*	13*	68%
Clc1ccccc1-c1csc(Nc2cccnc2)n1	-4%	-6%	53*	26*	-35%
Cc1ccc2nc(NC(=O)COC(=O)c3ccco3)sc2c1	2%	4%	86*	34*	·
O=c1c2ccccc2cnn1Cc1ccc(Cl)c(Cl)c1	0%	-14%	-6	-6	36%
O=C(N/N=C/c1cccnc1)c1ccc(NC(=O)c2ccc(Cl)cc2)cc1	-3%	9%	-5	-3	-11%
COc1ccccc1N1C(=O)S/C(=C\c2ccc(C)s2)C1=O	-17%	-61%	28*	22*	-10%
CCOC(=O)c1nc2sc3c(c2c(=O)[nH]1)CCC(C)C3 (stereo unspecified)	-7%	-6%	-9	5	-11%
COc1ccccc1NC(=O)Nc1nnc(C(C)C)s1	-1%	4%	75*	51*	-2%
COc1ccccc1NC(=O)Cn1c(=O)c(CNc2ccccc2)cc2cc(OC)c(OC)cc21	2%	·	·	·	·
CCC(=O)Nc1nc(C)c(-c2csc(Nc3ccc(C(=O)O)cc3)n2)s1	1%	0%	5	-1	-25%
NC(=O)C1=C[C@H](c2ccccc2)C[C@H](OCc2ccc(CO)cc2)O1	-6%	-2%	27*	36*	7%

Bioassay records (PubChem)
